Compound activity as filed in PubChem BioAssay.
This is a sample that favours compounds with a hit; in the whole collection about 22% have one here.
CHX counter: counter-screen hit for Shiga toxin inhibitors, cycloheximide | cell reporter, cycloheximide protein synthesis inhibition counterscreen | max response, % | 300,000 tested, 12% active; in the data active = max response mostly above about 13%, no sharp cut-off; inactive = mostly below about 14%; note: read at 38.3 µM for the half of the compounds with a filed dose; 0% is about no effect
Pf growth 96h: P. falciparum growth inhibition at 96 hours; P. falciparum luciferase reporter growth, 96 h; 320,000 tested, 6.9% active; Potency, µM (doses to about 28.7 µM), inactives show at the top dose activity change, negative = inhibition, most hits filed as inhibitors; note: potency is the fitted concentration of half-maximal effect; % is set by controls: 0 for no effect and ±100 for the full control effect
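Cell-based qHTS: luciferase-tagged P. falciparum in erythrocytes (2% hematocrit, 0.05% parasitemia final) incubated with compounds for 96 hours, 37 C, 5% CO2; luciferase detection reagent then added and luminescence measured.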
Shiga toxin inh: inhibitors of Shiga toxin in Vero cells. Vero cells, Shiga toxin protein synthesis inhibition reporter. inhibition, % at 38.7 µM. 290,000 tested, 9.2% active; in the data active = inhibition mostly above about 28%, no sharp cut-off; inactive = mostly below about 43%; note: 0% is about no effect
LmPK inhibitor: inhibitors of Leishmania mexicana pyruvate kinase; Q27686; purified LmPK, Kinase-Glo ATP luminescence, 1 h; Potency, µM (doses to about 57.5 µM), inactives show top-dose activity change, negative = inhibition, actives largely listed as inhibitors; 290,000 tested, 0.37% active; note: potency is the fitted concentration of half-maximal effect; % is set by controls: 0 for no effect and ±100 for the full control effect
Target sequence (Q27686 whole entry, looked up): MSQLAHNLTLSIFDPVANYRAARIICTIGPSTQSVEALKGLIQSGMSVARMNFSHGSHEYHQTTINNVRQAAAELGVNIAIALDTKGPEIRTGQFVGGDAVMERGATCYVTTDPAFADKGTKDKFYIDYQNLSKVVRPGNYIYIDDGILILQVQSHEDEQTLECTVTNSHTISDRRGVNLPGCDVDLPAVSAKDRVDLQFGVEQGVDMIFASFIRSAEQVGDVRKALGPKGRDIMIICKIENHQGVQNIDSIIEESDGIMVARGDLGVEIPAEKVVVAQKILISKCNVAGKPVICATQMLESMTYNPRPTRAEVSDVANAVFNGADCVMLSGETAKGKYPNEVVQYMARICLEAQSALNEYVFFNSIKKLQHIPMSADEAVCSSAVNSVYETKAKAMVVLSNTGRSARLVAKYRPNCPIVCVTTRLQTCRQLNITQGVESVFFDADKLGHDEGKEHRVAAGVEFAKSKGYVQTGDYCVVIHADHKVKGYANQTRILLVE
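Pyruvate kinase activity monitored as ATP production (luciferase luminescence). Conditions: 0.1 nM enzyme, 0.5 mM PEP, 0.1 mM ADP, 1 h, RT; normalized against uninhibited and no-enzyme wells.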
Pf growth 48h: P. falciparum growth inhibition at 48 hours (one generation); P. falciparum luciferase growth in erythrocytes, 48 h; Potency, µM (doses to about 28.7 µM), inactives show at the highest dose activity change, negative = inhibition, hits mostly inhibitors; 310,000 tested, 5.9% active; AID 504832; note: potency is the fitted concentration of half-maximal effect; % is set by controls: 0 for no effect and ±100 for the full control effect
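In quantitative HTS format, infected erythrocytes bearing luciferase-reporter parasites were treated for a single generation at 37 C. Luminescence after adding detection reagent served as the growth measure.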
An asterisk follows results filed as active; i = inactive; ? = inconclusive; · = not tested or not shown; + = active, no number; ! = not active in a repeat; [ ] = another dose, or the depositor's remark. Unless noted, calls come from the whole dose curve; as a rule, active = well fitted inhibition curve with a large enough effect; inconclusive = small, poorly fitted or top-dose-only effect, or another doubt; inactive = no such curve, though single readings can be large or run the other way.

SMILES	CHX counter	Pf growth 96h	Shiga toxin inh	LmPK inhibitor	Pf growth 48h
CCOC(=O)c1c(C)[nH]c(C)c1C(=O)CSc1nnc(-c2ccncc2)n1Cc1ccccc1	8.6	10.4µM*	-7.3	7.4%	·
N#Cc1ccc2c(c1)C[C@]1(c3ccsc3)Oc3c(c(=O)oc4ccccc34)C2O1	24.0*	?	+	-3.0%[11.5 µM]	?
C[C@@H](O)C(N)C(=O)O (stereo partly drawn)	-5.8	·	-4.1	·	·
Cc1ccc(Nc2nc(C(=O)NCC3CCCO3)cs2)cc1 (stereo not drawn)	24.0*	-7.4%	50.6*	5.3%	98.7%
COc1ccc(CC(=O)Nc2cc(S(=O)(=O)N3CCCC3)ccc2Cl)c(OC)c1	·	14.7µM*	·	·	?
CCN(CC)CCCN1CC(=O)N2[C@@H](Cc3c([nH]c4ccccc34)C2(C)C)C1=O	-2.9	34.0%	5.1	-13.1%	29.9%
CCOC(=O)C1=C(C)NC(C)=C(C(=O)OCC)C1C(=O)OCC(=O)NC	1.4	20.4%	-2.0	-0.6%	-7.9%
COc1ccc(OC)c(CNC(=O)CCc2cn(C)c3ccccc23)c1	-2.4	3.7µM*	-6.8	-10.8%	7.6%
c1ccc(Nc2nc(-c3cccnc3)cs2)nc1	57.2*	19.9%	104.4*	-18.4%	216.6%
O=C(Nc1ccc(N2CCOCC2)c(S(=O)(=O)Nc2cc(Cl)ccc2Cl)c1)c1cccnc1	-2.8	6.1%	9.4	-1.2%	-7.4%
COCC(=O)N1CCCC(N(C)CCc2ccc(OC)c(OC)c2)C1 (stereo not drawn)	18.0*	138.5%	·	3.7%	3.3%
Cc1ccc(NS(=O)(=O)c2ccc3c(c2)NC(=O)CCS3)c(C)c1	-2.7	10.4µM*	-3.5	-0.9%	2.62µM*
COC(=O)c1cc(S(=O)(=O)N2CCCC2=O)c(Cl)cc1Cl	-1.6	10.4µM*	-6.0	4.0%	?
CCOC(=O)c1sc(NC(=O)CN(CC(C)C)CC(C)C)c(C(=O)OCC)c1C	-2.6	·	-23.6	1.2%	2.33µM*
CC(=O)c1c(C)[nH]c(C(=O)OCC(=O)C(C)(C)C)c1C	-3.3	26.9%	29.1	-4.7%	1.1%
Cc1ccccc1C(=O)Nc1nnc(S(=O)(=O)N2CCCCCC2)s1	1.4	-23.1%	-5.3	-4.6%	1.6%
CCOC(=O)Cc1csc(NC(=O)Cc2ccc(C)cc2)n1	-0.6	36.6%	10.8	5.5%	16.5%
O=C(NC1CCCCC1)N1CCCCCC1	11.8	19.5%	36.8	-0.7%	5.7%
Cc1ccccc1N=Nc1c(N)n[nH]c1N	9.2	2.94µM*	8.9	0.8%	7.1%
O=C(N/N=C/C=C/c1ccccc1[N+](=O)[O-])c1cccs1	29.6*	?	22.5	1.9%	21.0%
Cc1ccc(-c2nnn(CC(=O)N(CC3CCCO3)C(C(=O)NCC3CCCO3)c3ccc(F)cc3)n2)o1 (stereo not drawn)	-1.8	?	-4.7	5.4%	-25.2%
CCCC(=O)NC(Nc1c(C)n(C)n(-c2ccccc2)c1=O)C(Cl)(Cl)Cl (stereo not drawn)	-3.7	30.0%	-4.1	-2.4%	2.4%
CC(C)Oc1cccc(C(=O)NC2=NCCS2)c1	55.3*	?	107.5*	0.0%	346.6%
O=C(CSc1ccccc1)NC1CCCCCC1	49.3*	?	117.9*	-4.0%	99.8%
O=C(CCNC(=O)N1CCn2c1nc1ccccc12)NCc1ccccc1	0.9	7.5%	-5.2	5.0%	-5.4%
SMILES	CHX counter	Pf growth 96h	Shiga toxin inh	LmPK inhibitor	Pf growth 48h
COc1ccc(-n2nc3c(c2NC(=O)CCCl)CSC3)cc1	-1.6	?	4.9	-7.7%	-24.3%
COc1ccccc1NC(=O)c1sc2nc(-c3ccco3)ccc2c1N	19.8*	·	69.9	3.6%	13.2%
O=C(Nc1nc2ccccc2[nH]1)C1CCN(S(=O)(=O)c2cccs2)CC1	13.8*	19.8%	13.4	-0.1%	·
Cc1csc(SCC(=O)Nc2cccc3nsnc23)n1	20.0*	?	24.4	-2.1%	52.4%
COc1ccc(C(=O)N2CCN(c3ccc(C)cc3)CC2)cc1OC	-2.0	?	42.2	-1.8%	·
O=c1nc(Nc2ccccc2)sc2ccc([N+](=O)[O-])cc12	-7.9	?	-5.6	3.3%	11.0%
c1csc(C2=NNC(=NC3CCCCC3)SC2)c1	37.3*	0.0%	74.6*	2.9%	27.0%
COC(=O)C1=C(C)NC(=O)/C1=C\c1ccco1	10.8	34.5%	0.3	2.0%	0.2%
FC(F)Sc1ccc(N=C2NN=C(c3ccc4c(c3)OCCO4)CS2)cc1	25.2*	?	47.3*	-0.9%	?
COc1cccc(NC(=O)COC(=O)COc2ccccc2[N+](=O)[O-])c1	-6.7	-15.9%	-10.7	1.6%	0.8%
CCCC(=O)Nc1nc(-c2ccc3c(c2)OCCO3)cs1	40.0*	97.0%	92.9*	0.1%	74.8%
COc1cc(CC(NC(C)=O)C(=O)NC2CCN(C(=O)Nc3ccccc3Cl)CC2)cc(OC)c1 (stereo not drawn)	-4.3	-4.0%	24.2	0.8%	24.5%
O=C1CS/C(=N/N=C/c2ccccc2)N1Cc1ccco1	25.1*	41.7%	44.5*	-0.5%	19.2%
COCCNC(=O)CSc1nc2ccc(N3CCOCC3)cc2c(=O)n1Cc1ccc(OC)cc1	28.1*	?	53.7	-2.6%	-6.6%
Cn1c(O)c(N=NC(=O)c2ccccc2O)c2ccccc21	36.9*	-2.0%	62.3*	-22.0%	-0.7%
CN=c1scc(-c2ccc(F)cc2)n1/N=C/c1ccc(O)c(O)c1	-9.8	?	-10.5	?	-52.1%
CCCn1c(SCC(=O)Nc2cccc(C)n2)nnc1C(C)C	7.4	7.2%	13.1	-2.9%	56.8%
O=C(CNc1cccc(S(=O)(=O)N2CCCCC2)c1)Nc1cccc(F)c1	·	2.33µM*	·	·	2.94µM*
Cc1ccc(-n2ncc(C(=O)N3CCN(C(=O)c4ccco4)CC3)c2C2CCN(C(=O)OC(C)(C)C)CC2)cc1C	0.5	0.1%	-4.1	8.5%	4.65µM*
Cc1cc(C(=O)N2CCc3ccccc3C2)n[nH]1	23.8*	-14.7%	53.3*	1.5%	55.2%
O=C(CN1CCN(Cc2ccc(Cl)cc2)CC1)N/N=C/c1cccs1	-1.5	11.0%	11.9	4.6%	?
CC1CC(C)CN(C(=O)c2ccc3c(c2)OCCO3)C1 (stereo not drawn)	·	4.65µM*	·	·	2.94µM*
COc1cccc(Cc2n[nH]c(=S)n2Cc2ccco2)c1	-1.3	13.5%	9.7	?	9.7%
CN1CCN(C(=O)CCC(=O)NCc2ccc(F)cc2)CC1	-2.7	-28.5%	16.0	1.5%	-3.5%
Cc1cc(=O)n(C)c(=O)n1CCCCCN1CCCC1	1.3	·	-6.1	-9.8%	6.8%
Cc1cc(C(=O)CSc2nnc(Nc3ccccc3)s2)c(C)n1CC1CCCO1 (stereo not drawn)	-2.5	10.8%[5.75 µM]	1.6	14.6%	·
CCCCN(C(=O)c1ccc(S(=O)(=O)N2CCCCC2)cc1)C1CCS(=O)(=O)C1 (stereo not drawn)	·	2.1%	·	·	38.2%
Cc1nn(-c2cc(C(F)(F)F)ccc2Cl)c2nc(C(Cl)(Cl)Cl)[nH]c(=O)c12	-1.1	?	-4.6	0.4%	?
O=C(NC1CC(=O)N(c2ccc(Cl)cc2)C1)C1CC1 (stereo not drawn)	·	24.6%	·	·	13.8%
O=C(NNC(=O)c1ccccc1O)c1ccc(Cl)cc1	32.9*	242.7%	47.9*	1.1%	83.7%
